Measured values taken from PubChem BioAssay (EPA / NIEHS).
Where “and” joins values, the source holds several entries; their conditions need not be identical. Equal entries are not always repeated. Some compounds were tested as several samples or in several runs, with calls that do not always agree. Calls of active or inactive are those of the source. Rule for the calls: active = hit-call score of the fitted dose curve at least 0.9, where 1 is the maximum; inactive = score below 0.9.

The compounds below were run on Intercellular Adhesion Molecule 1 (ICAM1), ICAM1 (gene 3383) (assay: BSK_BE3C_ICAM1: BioMAP Diversity Plus: BE3C Assay for Intercellular Adhesion Molecule 1 (ICAM1) Biomarker Activity (AID 2284278)). Settings: primary human bronchial epithelial cells.
Method: BSK_BE3C is a cell-based, multiplexed-readout assay that uses bronchial epithelial cell, a human lung primary cell, with measurements taken at 24 hours after chemical dosing in a 96-well plate.BSK_BE3C_ICAM1 is an assay component measured in the BSK_BE3C assay. It measures ICAM-1 antibody related to regulation of gene expression using ELISA technology.Data from the assay component BSK_BE3C_ICAM1 was analyzed at the endpoint, BSK_BE3C_ICAM1, in the positive analysis fitting direction relative to DMSO as the negative control and baseline of activity. Using a type of binding reporter, gain or loss-of-signal activity can be used to understand protein changes. To generalize the intended target to other relatable targets, this assay endpoint is annotated to the 'cell adhesion molecules' intended target family, where the subfamily is 'Immunoglobulin CAM'.
The levels of cell surface (or secreted, indicated by the prefix "s") biomarker endpoints were measured by ELISA. Overt cytotoxicity to cells in confluent adherent cultures (all systems other than the BT system) was assessed by measuring total protein levels using sulforhodamine B (SRB) staining in parallel cultures at the time of biomarker measurements, indicated as SRB endpoints. For proliferation assays for adherent cell types, individual cell types are cultured at sub-confluence and relative cell numbers quantified by SRB staining at time points optimized for each system (48 h: 3C and CASM3C systems; 72 h: BT and HDF3CGF systems; 96 h: SAg system). SRB was performed by staining cells with 0.1% SRB after fixation with 10% TCA and reading wells at 560 nm.Viability and proliferation of PBMC (T cells) was quantified by Alamar Blue reduction for the SAg and BT systems. For PBMC viability (referred to as PBMC Cytotoxicity within the assay endpoint names), cells were plated (75,000/well in a 96-well plate) and then chemical samples added for 1 h before addition of activators, SEB and TSST-1 (20 ng/mL final concentration each). Cells were incubated for 90 h. Then, Alamar Blue (20 uL/well) (Invitrogen, Cat DAL1100) was added for 6 h, and the plates were read with a fluorescence microplate reader at 546/580 nm (excitation/emission). For PBMC proliferation, cells were plated and activated as above but incubated for only 16 h prior to addition of Alamar Blue. Plates were read after 6 h.
For `Cc1c(C(N)=O)cc([N+](=O)[O-])cc1[N+](=O)[O-]`, the outcome was “inactive”. `CCC[Si](OC(C)=O)(OC(C)=O)OC(C)=O` was tested, and the outcome was “inactive”. With `O=[N+]([O-])c1cc(S(=O)(=O)Nc2ccccc2)ccc1Nc1ccccc1` the AC50 was 29.2 µM (active) and 37 µM (active). `OC(C(F)(F)F)(C(F)(F)F)C(O)(C(F)(F)F)C(F)(F)F` was tested, and the outcome was “inactive” and the AC50 was 44.7 µM (active). `CN(C)Cc1cc(C(C)(C)C)c(O)c(C(C)(C)C)c1` was tested, and the outcome was “inactive”. For `CCCCC(CC)COC(=O)C=Cc1ccc(OC)cc1` (stereo not drawn), the outcome was “inactive”. For `COc1cc(CNC(=O)CCCC/C=C/C(C)C)ccc1O`, the outcome was “inactive”. For `CC(C)C1OCCN1CCOC(=O)NCCCCCCNC(=O)OCCN1CCOC1C(C)C` (stereo not drawn), the outcome was “inactive”. `C1CN(CCOCCN2CCOCC2)CCO1` was tested, and the outcome was “inactive”. `CC[N+](CC)(CC(=O)Nc1c(C)cccc1C)Cc1ccccc1` (tested in a mixture with another compound) was tested, and the outcome was “inactive”. For `COc1ccc(C(=O)c2ccccc2O)c(O)c1`, the outcome was “inactive”. With `COc1ccccc1Oc1c(NS(=O)(=O)c2ccc(C(C)(C)C)cc2)nc(-c2ncccn2)nc1OCCO` the outcome was “inactive”.
